Screening results deposited in PubChem by National Center for Advancing Translational Sciences (NCATS).
Sampled rows, rich in hits. Any-hit rate of the full collection: about 1.3%.
Akt phos inh: blocks phosphorylation of Akt; Neuro2A IGF-stimulated pAkt S473 HTRF, 20 min; active compounds read low; activity change, % for hits at 50 µM; 0.32% of 360,000 active; in the data active = activity change below about -80%; inconclusive = mostly about -51% to -80%
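Neuro2A cells in DMEM with 0.5% FBS, overnight at 37 deg C, given compound at single 50 µM final, then IGF (6 nM final) for 20 min at 37 deg C. Lysed; phospho-Akt Ser473 by HTRF after 24 h, 665/615 ratio.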
CtBP-E1A inh: CtBP/E1A binding inhibition; AlphaScreen GST-E1A/His-CtBP binding, 1536-well; active compounds read low; activity change, % (test concentration not listed); 0.49% of 340,000 active; AID 651724
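GST-E1A and His-tagged CtBP (125 nM each as 5X stock) were preincubated with pin-transferred compound for 2 h at 37 °C in the dark, then glutathione donor and nickel acceptor beads were added for 1 h before AlphaScreen reading.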
Six1-Eya2 inh: Six1/Eya2 interaction inhibition; AlphaScreen GST-Six1/His-Eya2 binding, biochemical; active compounds read low; activity change, % (test concentration not listed); 0.56% of 360,000 active
Target sequence (O00167 whole entry, looked up): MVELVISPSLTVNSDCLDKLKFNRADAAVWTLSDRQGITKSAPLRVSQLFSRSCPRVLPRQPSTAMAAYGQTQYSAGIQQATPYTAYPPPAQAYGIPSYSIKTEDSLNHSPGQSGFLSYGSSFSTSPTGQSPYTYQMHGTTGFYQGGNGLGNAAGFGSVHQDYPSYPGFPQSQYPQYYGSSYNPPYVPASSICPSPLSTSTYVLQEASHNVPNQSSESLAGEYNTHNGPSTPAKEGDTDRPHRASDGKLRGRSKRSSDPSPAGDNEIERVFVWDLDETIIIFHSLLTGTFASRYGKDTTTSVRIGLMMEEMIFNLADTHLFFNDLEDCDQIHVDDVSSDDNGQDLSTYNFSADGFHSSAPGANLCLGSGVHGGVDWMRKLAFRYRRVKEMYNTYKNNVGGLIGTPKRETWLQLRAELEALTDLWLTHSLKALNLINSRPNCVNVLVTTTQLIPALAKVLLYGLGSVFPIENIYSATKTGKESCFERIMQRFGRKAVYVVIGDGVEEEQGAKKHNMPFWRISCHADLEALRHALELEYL
Target sequence (Q15475 whole entry, looked up): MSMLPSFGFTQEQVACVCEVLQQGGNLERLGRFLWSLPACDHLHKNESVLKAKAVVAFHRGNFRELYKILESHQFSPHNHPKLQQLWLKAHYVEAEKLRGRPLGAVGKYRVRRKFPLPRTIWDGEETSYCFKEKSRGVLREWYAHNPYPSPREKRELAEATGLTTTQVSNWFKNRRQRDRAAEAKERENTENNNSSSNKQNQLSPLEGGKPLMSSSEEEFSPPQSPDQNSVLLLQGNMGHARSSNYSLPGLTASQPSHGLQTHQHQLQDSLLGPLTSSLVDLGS
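GST-Six1 + His-Eya2 (5X stock: 250/500 nM); Tris pH 8.0, 300 mM NaCl, 0.05% BSA, 0.02% Tween 20; GSH donor/Ni acceptor beads; 1 h 37 °C dark; AlphaScreen readout.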
CCT modulator: modulators of cytosolic chaperonin (CCT/TRiC) activity | activity change, % (no concentration beside the values), hits read low | purified chaperonin ATPase assay, HTRF ADP detection, 30 min | 0.3% of 360,000 active | AID 651819; in the data active = activity change below about -30%
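Enzyme 40 or 20 nM (batch-dependent) in Tris pH 7.4/KCl/MgCl2/DTT; cpd 76 uM single point; ATP 10 uM; 30 min 37 °C; Transcreener ADP HTRF detection, 30 min RT; ratio 665/615.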
Starred values were filed as active, the others as inactive. Rule as the data show it, unless noted: active = activity change below about -65%; inconclusive = mostly about -30% to -63%; inactive = weaker than that. % is scaled to controls: 0 for no effect and ±100 for the full control effect.

Screening Cc1ccc(C(C)C)c(Oc2nnnn2-c2ccccc2)c1 returned Akt phos inh inactive, CtBP-E1A inh 33.1, Six1-Eya2 inh 22.5 and CCT modulator -3.1.
O=C(CCCc1ccccc1)c1ccc2c(c1)OCCO2 was read as Akt phos inh -124.5%*, CtBP-E1A inh 69.6, Six1-Eya2 inh 45.1 and CCT modulator 2.9.
For Cc1cc(C)cc(OCCn2ccnc2)c1 the results were Akt phos inh inactive, CtBP-E1A inh 2.1, Six1-Eya2 inh 5.1 and CCT modulator -73.3*.
For CCN=c1scc(-c2cccs2)n1/N=C/c1cc(OC)ccc1O the results were Akt phos inh inactive, CtBP-E1A inh inconclusive, Six1-Eya2 inh inconclusive and CCT modulator -3.0.
`O=S(=O)(NCc1cccnc1)c1ccc(Cl)c(Cl)c1Cl` gave Akt phos inh inactive, CtBP-E1A inh -0.6, Six1-Eya2 inh 5.0 and CCT modulator -47.9*.
For COc1cc(NC(=O)c2cc([N+](=O)[O-])ccc2NC(=O)CN2CCN(c3ccccn3)CC2)cc(OC)c1 the results were Akt phos inh inactive, CtBP-E1A inh -15.3, Six1-Eya2 inh -22.4 and CCT modulator -2.7.
For Cc1nn(-c2ccccc2)c2nc(C(Cl)(Cl)Cl)[nH]c(=O)c12 the results were Akt phos inh inactive, CtBP-E1A inh -4.4, Six1-Eya2 inh -3.8 and CCT modulator -1.5.
For Cc1nccn1CC(O)Cn1c2ccccc2c2ccccc21 (stereo not given) the results were Akt phos inh -100.8%*, CtBP-E1A inh -12.8, Six1-Eya2 inh 0.0 and CCT modulator 1.0.
Screening CC(=O)Nc1sc(N)nc1-c1ccccc1 returned Akt phos inh inactive, CtBP-E1A inh 4.3, Six1-Eya2 inh 6.4 and CCT modulator 0.8.
`Nc1nc(-c2ccccc2)c(N=Nc2ccccc2Cl)s1` gave Akt phos inh inactive, CtBP-E1A inh -66.9*, Six1-Eya2 inh -75.8* and CCT modulator -0.9.
O=C(O)C1=C[C@H](c2ccc(Br)cc2)C[C@H](OCc2ccc(CO)cc2)O1 was read as Akt phos inh inactive, Six1-Eya2 inh -18.5 and CCT modulator 1.3.
CC1(C(=O)NCc2cccnc2)Cc2c(-c3cccc(C(F)(F)F)c3)ccnc2O1 (stereo not given) was read as Akt phos inh inactive, CtBP-E1A inh 0.5, Six1-Eya2 inh -5.7 and CCT modulator -16.8.
For CN(CC(=O)Nc1cccc(F)c1)C(=O)c1ccc(N2CCCCC2)c([N+](=O)[O-])c1 the results were Akt phos inh inactive, CtBP-E1A inh -3.7, Six1-Eya2 inh -23.6 and CCT modulator -1.3.
For Cc1occc1C(=O)Nc1ccc(S(=O)(=O)N2CCCC2)cc1 the results were Akt phos inh inactive, CtBP-E1A inh -9.4, Six1-Eya2 inh -7.3 and CCT modulator -1.9.
Screening Nc1nonc1-c1noc(CCCOc2ccc(Cl)cc2Cl)n1 returned Akt phos inh inactive, CtBP-E1A inh 10.4, Six1-Eya2 inh -0.1 and CCT modulator 1.5.
Screening O=C(CCNC(=O)Cn1cnc2ccccc2c1=O)NCC1COc2ccccc2O1 (stereo not given) returned Akt phos inh -107.0%*, CtBP-E1A inh 6.3, Six1-Eya2 inh 4.5 and CCT modulator -1.1.
Screening C=CCNC(=O)C1CCN(S(=O)(=O)c2ccccc2)CC1 returned Akt phos inh -95.2%*, CtBP-E1A inh 0.2, Six1-Eya2 inh -0.3 and CCT modulator -0.4.
Screening O=C(O)c1ccc(CNCc2cccc(Oc3ccccc3)c2)cc1 returned Akt phos inh inactive, Six1-Eya2 inh 3.9 and CCT modulator -1.2.
NS(=O)(=O)Oc1ccccc1 was read as Akt phos inh inactive, CtBP-E1A inh 11.2, Six1-Eya2 inh 10.2 and CCT modulator -1.9.
Screening CCc1ccc(NC(=O)CSc2ccc(-c3ccccn3)nn2)cc1 returned Akt phos inh inactive, CtBP-E1A inh inconclusive, Six1-Eya2 inh inconclusive and CCT modulator -1.6.
`N#Cc1cnc2sc3ccccc3n2c1=N` gave Akt phos inh -118.1%*, CtBP-E1A inh -1.7, Six1-Eya2 inh -1.9 and CCT modulator -3.4.
For COc1ccc(S(=O)(=O)N(C)C[C@@H]2OCc3cnnn3CCCC(=O)N([C@H](C)CO)C[C@@H]2C)cc1 the results were Akt phos inh inactive, CtBP-E1A inh 0.8, Six1-Eya2 inh -5.0 and CCT modulator -0.5.
For Cc1cc(C(=O)OCC(=O)Nc2cc(C)on2)c2ccccc2n1 the results were Akt phos inh inactive, CtBP-E1A inh -16.6, Six1-Eya2 inh -1.1 and CCT modulator -35.1*.
Screening CN(C)c1ccc(N=C/C=C2/N(C)c3ccccc3C2(C)C)cc1 returned Akt phos inh inactive, Six1-Eya2 inh -67.5* and CCT modulator -0.3.
For O=C(CCNC(=O)C1CCN(S(=O)(=O)c2ccccc2)CC1)NCc1ccc(Cl)cc1Cl the results were Six1-Eya2 inh 0.0 and CCT modulator -24.6.
For COc1ccc(S(=O)(=O)Nc2ccc(-n3cnnn3)cc2)cc1Br the results were Akt phos inh inactive, CtBP-E1A inh -2.2, Six1-Eya2 inh -10.5 and CCT modulator -0.5.
CC(=NNC(=S)N1CCCCC1)c1ccccn1 was read as Akt phos inh inactive, CtBP-E1A inh -15.7, Six1-Eya2 inh -86.8* and CCT modulator -0.6.
O=C(Nc1ccc2ccccc2c1)c1ccc2[nH]c(=O)c(=O)[nH]c2c1 was read as Akt phos inh inactive, CtBP-E1A inh -84.5*, Six1-Eya2 inh inconclusive and CCT modulator -3.4.
For CC(=O)c1ccc(OC(=O)CCc2ccccc2)cc1 the results were Akt phos inh inactive, CtBP-E1A inh inconclusive, Six1-Eya2 inh -79.5* and CCT modulator 0.0.
Screening CCCNC(=O)COC(=O)c1cc(C)nc2ccccc12 returned Akt phos inh inactive, Six1-Eya2 inh 4.8 and CCT modulator -2.1.
For CCN(CC)c1ccc(/C=N/N2CCN(Cc3ccccc3)CC2)c(O)c1 the results were Akt phos inh inactive, CtBP-E1A inh inconclusive, Six1-Eya2 inh -74.8* and CCT modulator -1.8.
COc1cc(/C=N/NC(=S)NC2CC3CCC2C3)ccc1O (stereo not given) was read as Akt phos inh inactive, CtBP-E1A inh -9.9, Six1-Eya2 inh -10.9 and CCT modulator 0.9.
`COc1ccc(C(C(=O)NC2CCCC2)N(C(=O)c2ccco2)c2cc3c(cc2C(C)=O)OCO3)cc1OC` (stereo not given) gave Akt phos inh inactive, CtBP-E1A inh -3.9, Six1-Eya2 inh -7.0 and CCT modulator -0.4.
Screening O=C(Cn1cnc2ccccc2c1=O)N1CCN(Cc2ccc3c(c2)OCO3)CC1 returned Akt phos inh inactive, CtBP-E1A inh -6.6, Six1-Eya2 inh 6.5 and CCT modulator -54.3*.
For Cc1cc(NC(=O)CSc2nnc(-c3ccc(O)cc3)o2)no1 the results were Akt phos inh inactive, CtBP-E1A inh -28.7, Six1-Eya2 inh inconclusive and CCT modulator -0.5.
Cc1cc(C)n(-c2ccc([N+](=O)[O-])cc2-c2nn[nH]n2)n1 was read as Akt phos inh inactive, CtBP-E1A inh 17.0, Six1-Eya2 inh 2.2 and CCT modulator 1.6.
